# Source: PubChem BioAssay (NCI)
# Compounds without any hit were thinned out: in the full panel of roughly 79,000, 15% have a hit. Unmarked numbers belong to inactive results. Activity calls are given as the source filed them. No stated cut-off is given here; in the data, active means growth inhibition above about 70%; inactive means the rest. Where a SMILES comes first, the peptide text is derived from it. The star is where a group is joined. Boc = CC(C)(C)OC(=O)*; tBu = CC(C)(C)*
# Experiments:
# [1] = NCI Yeast Anticancer Drug Screen. Data for the rad50 strain (AID 155);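 further: 0% = growth of vehicle-only cultures of the same strain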; conditions: S. cerevisiae rad50 strain growth inhibition; at 50.0 µM; stronger effect = higher value
# Method in brief: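 DNA repair mutant yeast, compound exposure, growth read-out; inhibition is taken relative to vehicle.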
# [2] = NCI Yeast Anticancer Drug Screen. Data for the mec2-1 strain (AID 157); conditions: S. cerevisiae mec2-1 strain, at 50.0 µM, stronger effect = higher value
# Method in brief: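 Yeast mec2-1 mutant treated with compound. Readout: growth inhibition vs vehicle controls.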
# [3] = NCI Yeast Anticancer Drug Screen. Data for the sgs1 mgt1 strain (AID 161);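 further: 0% = growth of cultures given vehicle only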; conditions: S. cerevisiae sgs1 mgt1 strain, at 50.0 µM, stronger effect = higher value
# Method in brief: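 Read-out: growth inhibition vs vehicle controls. Cells: mutant yeast strain deficient in DNA damage repair.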
# [4] = NCI Yeast Anticancer Drug Screen. Data for the cln2 rad14 strain (AID 165);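 further: 0% = growth equal to vehicle treated cultures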; conditions: S. cerevisiae cln2 rad14 strain, at 50.0 µM, stronger effect = higher value
# Method in brief: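 cln2 rad14 yeast strain; compound exposure; growth inhibition read vs vehicle controls.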
# [5] = NCI Yeast Anticancer Drug Screen. Data for the bub3 strain (AID 167); conditions: S. cerevisiae bub3 mutant strain, at 50.0 µM, stronger effect = higher value
# Method in brief: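 In this screen, a yeast mutant lacking normal mitotic checkpoint function is challenged with compound. Relative growth versus vehicle gives the inhibition value.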
# [6] = NCI Yeast Anticancer Drug Screen. Data for the mlh1 rad18 strain (AID 175); conditions: S. cerevisiae mlh1 rad18 strain growth inhibition; at 50.0 µM; stronger effect = higher value
# Method in brief: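 Yeast w/ defined DNA-repair lesions; compound exposure; growth vs vehicle controls → % inhibition.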
Compound,growth inhibition [1],growth inhibition [2] [%],growth inhibition [3],growth inhibition [4] [%],growth inhibition [5] [%],growth inhibition [6]
CC1(C(=O)O)CCCC1C(=O)O (stereo unspecified),12.5%,6.8,1.75%,-8.05,-1.25,12.1%
O=C(Nc1ccc(Br)cc1)c1cc(Cl)cc(Cl)c1Br,-23.4%,17.9,-16.8%,-11.6,2.85,27.7%
CCOC(=O)c1ccc(OC)cc1,-12.7%,-25.4,-8.8%,2.8,-3.55,-17.4%
CN1Cc2ccccc2-c2ccccc2C1,4.35%,1.8,-5.95%,-32.8,4.7,-2%
O=C(O)c1cc2oc3ccccc3c2cc1O,2.4%,-7.5,18.6%,4.4,2.4,23.3%
CCN(CC)CCN(C)C(=O)C(=O)c1ccccc1,-20.1%,-0.85,-10.6%,9.75,4.8,-8.2%
CC(C)CCC(C)(C)O,45.9%,1.8,16.1%,-20.7,9.95,34.2%
CC(=O)C1(SCCO)CCC2C3CCC4=CC(=O)CCC4(C)C3CCC21C (stereo unspecified),91.8% (active),69.8,97% (active),-3.35,41.1,77.2% (active)
COc1cc(C=O)cc(O)c1O,11.8%,3.05,-10.6%,-19.2,-1.9,-0.6%
N=C(N)c1ccc(C(=N)N)cc1,-16.4%,-14.3,-20.3%,-0.35,-0.75,-33.2%
O=C1CCC2=C3C4CCCC5OC6CC(=O)CCC6=C(C6CCCC(OC2C1)C36)C54 (stereo unspecified),5.5%,-2.15,6.55%,11.2,25.6,17.4%
OCCC1=CCC1,3.05%,20.9,-3.35%,29.6,4.95,5.4%
O=C(CNC(=O)c1ccccc1)Nc1ccc([N+](=O)[O-])cc1,15.2%,-0.65,-1.5%,26.8,22.6,5.7%
c1ccc(CNC2CC3CCC2C3)cc1 (stereo unspecified),-17.6%,-5.5,-10.8%,-5.15,-16.4,-1.3%
CCOC(=O)c1cc2nc(NC(=O)c3ccccc3)sc2n1C,4.85%,8.3,7.3%,10.3,6.4,16.8%
CN(C)CCNC1c2ccccc2-c2ccccc21,-15.1%,-22.6,3.35%,-0.9,10.2,-9%
CCO/C(O)=c1/s/c(=C2/SC(=S)N(c3ccc(C)cc3)C2=O)n(-c2ccccc2)c1=N,-3.8%,-16.8,-16.4%,-55.5,-21.4,-28.4%
CCC(C)[N+](=O)[O-] (stereo unspecified),3.6%,-5.1,-5.55%,-2.15,0.75,3.1%
CC(=O)C1CN(C)CCC1=O (stereo unspecified),-20%,-4.55,-19.8%,-11.2,-13.7,16.9%
CS(=O)(=O)OC(OS(C)(=O)=O)(OS(C)(=O)=O)OS(C)(=O)=O,15.9%,6.2,0.65%,-7.9,-2.4,9.3%
COc1cc(/C=N/N2CN(C(C)C(=O)O)B(NCCC(C)C)N=C2N)cc(OC)c1 (stereo unspecified),0.85%,-10.4,22%,-3.7,23.6,-6%

Compound,growth inhibition [1],growth inhibition [2] [%],growth inhibition [3],growth inhibition [4] [%],growth inhibition [5] [%],growth inhibition [6]
C/C(CC(=O)Nc1cc(C)ccc1C)=N/N=C(N)N,-24.6%,-28.3,-11.5%,17.8,-22.9,-8.55%
COC1=CC(=O)C(Cc2ccc3c(c2)OCO3)=CC1=O,13.2%,24.6,15.7%,-9.45,3.1,34.5%
CCOC(=O)Nc1nc(-c2ccc(Br)cc2)cs1,-11.5%,-5.4,-2.1%,-37.6,14.1,-17.9%
O=C(O)c1[nH]c(=O)[nH]c(=O)c1CN1CCCCC1,-39.8%,-21.6,-15.1%,-29.9,-23.4,-0.75%
N#CC(C(=N/NC(N)=S)/C(=N/NC(N)=S)C(C#N)c1ccc(Cl)cc1)c1ccc(Cl)cc1 (stereo unspecified),-16.9%,-19.8,-23.9%,-6.85,-4.95,-13.1%
O=C1CCCC2=C1CC1=C(CCCC1=O)N2c1cccc2ccccc12,7.7%,-16,12.7%,9.85,21.8,28.1%
CCOC(=O)C1=NC(c2ccccc2)(c2ccccc2)OC1=C(Cl)Cl,0.8%,-16.4,-0.2%,19.8,-11.4,-10.5%
CC1(O)c2ccccc2-c2c1n([O-])c1ccccc1[n+]2=O (stereo unspecified),7.9%,-6.2,12.2%,-43.9,-1.8,3.9%
C=CCCCCCCCCC(N)=O,-12.6%,-8.4,4.15%,-1.8,13.2,-14.6%
O=C(/C=C(\O)c1ccc(Cl)cc1)C(=O)NN=C(c1ccccc1)c1ccccc1,39%,33.7,3.1%,7.2,14.5,8.6%
Cc1cc(N)ccc1C(=O)O,1.7%,-7.65,-0.65%,4.15,5.2,2.45%
CCC(C(=O)O)C(C)(C)O (stereo unspecified),-10.8%,-11.1,-7.95%,7.05,-0.85,-15.3%
CC(=O)OC1CC2CC1C1CC=CC21 (stereo unspecified),35.2%,-2,-0.4%,34.1,2.4,14.4%
CCOC(=O)N1C=Cc2c(c3ccccc3n2C)N1C(=O)OCC,3.85%,1,2.15%,-6.3,5.7,-6.95%
C=C1CC/C=C(\C)C(=O)C(O)C2C1CC2(C)C (stereo unspecified),14.9%,-13.7,67.2%,16.4,23.9,78.8% (active)
NC(=O)c1nnsc1N/N=C/c1ccc([N+](=O)[O-])cc1,8.85%,25.9,-25.1%,-2.05,-20.1,-5.1%
O=c1c(Cl)c(Cl)cnn1CCc1ccncc1,2.2%,-4.05,-19.6%,11.4,-7.3,-2.65%
CC(OC(C)(C)C)C(NC(=O)C(N)CCCCNC(=O)OC(C)(C)C)C(=O)NC(Cc1ccccc1)C(=O)O (stereo unspecified) (H-Lys(Boc)-Thr(tBu)-Phe-OH; configuration not given here),-37.3%,-11.6,-39.4%,-14.8,-5,-15%
CC(C)N(C)c1ncnc2c1cnn2C,-1.55%,-2.85,-3.95%,-14.8,1.75,-14%
CCCCCCCNC(=O)C(Cl)Cl,7.85%,-16.8,-6.65%,-2.55,39.8,7.4%
